Giardia kill: kills Giardia lamblia. Giardia lamblia trophozoite viability. activity change, % at 7.66 µM, hits read low. 340,000 compounds, 0.15% hits; in the data active means activity change below about -80%; inconclusive means between about -30% and that limit;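 further: parasites exposed to compound for two days anaerobically before the ATP read; on the % scale 0 is the no-effect control and ±100 the full control effect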
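Each well holds 100 Giardia trophozoites and compound. After two days (48 hrs) at 37 deg C in anaerobic conditions, ATP is quantified by luminescence.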
D3 antag: antagonists of human D3 dopamine receptor | P35462 | D3R cells, DiscoveRx beta-arrestin luminescence, antagonist mode; stronger effect = lower value | max response, negative = inhibition, % | 360,000 compounds, 2.5% hits | AID 652054; in the data active means max response below about -50%; inconclusive means no clear call, values can overlap the other calls; further: on the % scale 0 is the no-effect control and ±100 the full control effect
Target sequence (P35462 whole entry, looked up): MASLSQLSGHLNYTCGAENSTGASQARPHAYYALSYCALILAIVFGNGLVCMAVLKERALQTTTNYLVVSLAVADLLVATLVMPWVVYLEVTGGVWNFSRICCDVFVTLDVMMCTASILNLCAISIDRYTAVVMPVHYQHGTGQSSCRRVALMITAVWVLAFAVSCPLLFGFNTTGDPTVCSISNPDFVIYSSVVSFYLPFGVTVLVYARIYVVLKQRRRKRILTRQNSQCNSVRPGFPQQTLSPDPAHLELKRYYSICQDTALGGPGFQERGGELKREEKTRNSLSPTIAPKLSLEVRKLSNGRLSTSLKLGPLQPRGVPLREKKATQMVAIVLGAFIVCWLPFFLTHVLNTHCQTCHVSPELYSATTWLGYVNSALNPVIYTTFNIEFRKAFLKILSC
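Cells plated overnight at 1500 cells/well, then exposed to library compounds with dopamine controls for 90 minutes at 37 degrees C. DiscoveRx reagent added for 30–60 minutes at room temperature; luminescence read, quantitative HTS format.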
B2AR arrestin: beta2AR (human) beta-arrestin recruitment activity. Potency, µM (series often up to 46.1 µM), without a hit: at the highest dose activation, hits mostly activators. 330,000 compounds, 0.02% hits. beta-arrestin recruitment to beta2AR, cell-based reporter. P07550; active means well fitted activation curve with a large enough effect; inconclusive means small, poorly fitted or top-dose-only effect;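 further: potency means the concentration at half of the fitted maximal effect; 0% = DMSO controls and full agonism = EC100 isoproterenol or metaproterenol; nearly all actives have a fitted effect of over 65% in size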
DRD3 agonist: activates the human D3 dopamine receptor | D3R DiscoveRx beta-arrestin cells, luminescence, 90 min | max activation, % | P35462 | AID 652048 | 410,000 compounds, 0.58% hits; in the data active means max activation above about 30%; further: 0% is about no effect
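Cells at 1500/well, incubated overnight, then treated with pinned compounds (dopamine as control) for 90 min at 37 degrees C. DiscoveRx reagent added for 30 - 60 minutes at room temperature; luminescence read.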
Starred values were filed as active, the others as inactive; ? = inconclusive; . = no result shown. An excerpt weighted towards active compounds, which were near 2.8% of everything screened.

SMILES	Giardia kill	D3 antag	B2AR arrestin	DRD3 agonist
COc1ccccc1C(=O)NNC1=C(C(=O)C(F)(F)F)CCC1	-18.2	-57.0*	0.7%	-34.1
CC(=O)Oc1cc2c(cc1OC(C)=O)C(=O)CCCC2	.	-1.5	.	66.1*
O=[N+]([O-])c1cccc(S(=O)(=O)NCCNS(=O)(=O)c2cccc([N+](=O)[O-])c2)c1	.	.	.	1.5
CCc1nc2c(OCCC3CCCCC3)cccn2c1N(C)C(=O)c1ccc(C)cc1	.	-55.6*	.	-18.2
COc1ccc(C)cc1NC(=O)COc1cc(=O)n(C)c2ccccc12	.	.	.	1.2
COc1ccccc1C(=O)NCC(c1cccs1)N1CCc2ccccc21 (stereo not drawn)	-12.5	-53.0*	0.4%	-14.4
Cc1nc2c(o1)C(=O)c1ccccc1C2=Nc1ccccc1	-100.7*	?	.	-2.7
CCOC(=O)c1cnc(Nc2nc3ccccc3o2)nc1CSc1ncccn1	3.9	-22.0	.	8.5
NCCCN(Cc1ccc(Cl)c(Cl)c1)c1ccc(Br)cn1	-0.2	.	.	.
O=C(CCN1CCN(c2ccccc2F)CC1)c1ccc(Br)cc1	14.8	?	0.5%	-15.6
O=C1CCN(Cc2ccccc2)C=C1c1ccc(Cl)cc1	-8.9	0.0	0.0%	-2.5
O=C(Nc1ccccc1)C1=C[C@H](c2csc3ccccc23)C[C@H](OCc2ccc(CO)cc2)O1	11.0	3.7	0.1%	36.3*
Cc1oc2c(c1C(=O)NCc1cccnc1)C(=O)c1ccccc1C2=O	-85.6*	-72.3*	-0.8%	-6.5
CCN(CC)CCCNc1nc(-c2ccccc2)nc2ccccc12	0.9	-24.6	0.0%	-0.4
CC(CN1CCN(c2ccccc2)CC1)c1ccccc1 (stereo not drawn)	-5.9	-64.3*	0.4%	-29.3
Cc1ccc2c(c1)N(C(=O)CCC(=O)NC1CCC(C)CC1)CCO2 (stereo not drawn)	-5.6	-95.9*	0.4%	-12.0
N#Cc1ccccc1S(=O)(=O)N1CCN(c2nc(-c3cccs3)nc3ccccc23)CC1	10.1	.	.	.
O=C(c1ccc2c(c1)N(Cc1cccc(Cl)c1)C(=O)c1ccccc1S2)N1CCOCC1	.	.	.	-15.5
O=C(OCc1ccc(C(=O)c2ccccc2)cc1)c1cccc(-c2nnc(-c3ccccc3)o2)c1	-11.1	-19.1	-0.2%	-5.6
CCCCC(=O)N1C/C=C\C(c2ccc(OC)cc2)N(Cc2ccc(F)cc2)C(=O)C1Cc1ccccc1 (stereo not drawn)	6.6	.	.	.
COc1ccc(C(CNC(=O)c2cc3c(s2)CCC(C)C3)N2CCCC2)cc1 (stereo not drawn)	2.5	-105.0*	0.2%	-24.2
Oc1ccc(Nc2nc(N3CCCC3)c3ccccc3n2)cc1	52.0	-70.6*	-1.4%	-1.2
CCc1ccc2c(CN3CCc4cc(OC)c(OC)cc4C3)cc(=O)oc2c1	4.4	-19.7	0.1%	31.0*
CCSc1ccc(-c2nn(-c3ccccc3)cc2/C=C(/C#N)C(=O)NCCCOC)cc1	-4.0	15.5	-1.1%	36.7*
O=C(COC(=O)C1(c2ccccc2F)CCCC1)NC1CCS(=O)(=O)C1 (stereo not drawn)	8.2	-61.8*	0.0%	-5.1
SMILES	Giardia kill	D3 antag	B2AR arrestin	DRD3 agonist
CSCCC1(C(=O)O)NC(c2ccccc2O)C2C(=O)N(C(C)C)C(=O)C21 (stereo not drawn)	5.0	48.0	0.2%	-6.6
O=C(C1=C[C@@H](c2ccc(C(F)(F)F)cc2)C[C@@H](OCc2ccc(CO)cc2)O1)N1CCOCC1	4.3	8.0	-0.1%	4.9
O=C(Nc1cc(C(=O)N2CCCC2)ccc1N1CCCC1)c1ccccc1F	11.1	55.9	-0.1%	61.3*
Clc1ccc(CN2CCC(Cc3ccccc3)CC2)cc1	-1.5	-95.7*	-0.1%	-11.5
O=c1c2ccccc2[nH]c(=S)n1CCN1CCCC1	6.1	2.4	0.1%	3.2
C/C=C(/C)C(=O)O[C@@H]1[C@H](OC(=O)C=C(C)C)c2c(ccc3ccc(=O)oc23)OC1(C)C	13.0	-12.4	-1.8%	-3.6
CCCN(C(=O)c1nn(-c2ccc(OC)cc2)c(=O)c2c1c1ccccc1n2C)c1ccc(CC)cc1	.	.	.	-3.0
COC(=O)Cc1cc(=O)n2[nH]c(C)cc2n1	4.2	-51.9*	-0.5%	0.9
COc1ccc(CCC(=O)Nc2ccc(-c3noc(-c4ccc(OC)c(OC)c4)n3)cc2)cc1	20.3	47.6	-0.4%	26.0
O=C(O)CCn1c2c(c3ccccc31)C[C@H](NS(=O)(=O)c1ccc(F)cc1)CC2	.	.	.	-9.1
CC1(C(=O)NS(=O)(=O)c2cccc(Cl)c2)CCN1C(=O)Cc1ccc(Cl)cc1Cl (stereo not drawn)	.	-82.8*	.	-26.0
Cn1c(=O)cc(N2CCN(C(=O)c3ccco3)CC2)[nH]c1=O	-22.8	-112.9*	-0.3%	-11.8
Fc1cccc(NC(=S)NCCc2ccccc2)c1	6.5	11.3	0.0%	4.5
OCCO[C@@H]1[C@@H](O)[C@H](O)[C@@H](CO)O[C@@H]1O	.	.	.	7.4
Cc1cccc(N2CCN(CC(O)COCc3cccs3)CC2)c1C (stereo not drawn)	-9.6	-6.1	-1.9%	57.9*
CCOc1ccc(NC(=O)N2CC3CCCN3c3ccccc32)cc1 (stereo not drawn)	.	.	.	-8.5
CN(C)c1cc(NC(=O)CNC(C)(C)C)c(O)c2c1C[C@H]1C[C@H]3[C@H](N(C)C)C(=O)C(C(N)=O)=C(O)[C@@]3(O)C(=O)C1=C2O	.	.	.	8.4
CCC(Sc1nc2nccnc2c(=O)n1Cc1ccc(F)cc1)C(=O)NC1CCCCC1 (stereo not drawn)	.	.	.	8.1
Cc1cccc(NC(=S)NNC(=O)c2nn(C)cc2Cl)c1	-1.9	-98.8*	-0.6%	-4.4
Cc1c(-n2c(O)c(C3=c4ccccc4=NC3=O)sc2=O)c(=O)n(-c2ccccc2)n1C	-19.4	-20.7	0.0%	2.8
CN1CCc2cc(O)c(O)cc2C(c2ccccc2)C1 (stereo not drawn)	1.9	1.1	-0.1%	107.9*
CNC(=S)NC1CC2CCCC(C1)N2Cc1ccccc1OC (stereo not drawn)	20.7	-61.6*	-0.7%	-36.6
CCCCc1nn2c(=O)cc(COC(=O)c3cccc(NC(=O)c4cccc(Cl)c4)c3)nc2s1	.	.	.	-6.3
COc1cc2c(cc1OC)CN(Cc1cc(=O)oc3cc(C)c(C)cc13)CC2	-14.5	5.4	0.3%	41.9*
Cc1cccc(CNC(=O)C2CCN(c3nnc(-n4c(C)ccc4C)s3)CC2)c1	.	.	.	-3.0
SMILES	Giardia kill	D3 antag	B2AR arrestin	DRD3 agonist
CCN1CCN(C(=S)Nc2ccc(Cl)c(Cl)c2)CC1	-20.2	-50.5*	0.5%	-31.0
CC1CCCN(C(=O)CN2CCC(c3nc4ccc(Cl)cc4[nH]3)CC2)C1 (stereo not drawn)	10.1	-3.3	-1.9%	1.1
CCOC(=O)N1CCN([N+]([O-])=NOc2cc(O/N=[N+](\[O-])N(CC)CC)c([N+](=O)[O-])cc2[N+](=O)[O-])CC1	-20.6	.	.	.
CC(C)CCN1CCN(CCCc2ccccc2)CC1CCO (stereo not drawn)	-9.1	-15.0	0.2%	-14.9
O=S(=O)(c1cccc(C(F)(F)F)c1)N1CCN(c2nc(-c3ccccc3)nc3ccccc23)CC1	-6.9	.	.	.
Cc1ccc(Cl)cc1NC(=O)c1cc2c(=O)n3cccc(C)c3nc2n1C	.	.	.	1.7
